# Laboratory results taken from PubChem BioAssay (NCATS).
# Records with an inconclusive call do not appear. A structure can be active in one record and inactive in another. The source made the active and inactive calls. Unless noted, how the calls were made is not given here. Starred links: 1 amine or outer side, 2 acyl side, 3 side chain; linkers in the order of their positions; H or OH if unused. Positions of bridges follow the written chain, without caps; N, C: chain ends. Non-standard residues stand in square brackets, D forms with d. Residues, ends and D or L forms follow the SMILES beside them. *: point of attachment. X2 = NC1=C[C@@H](O)C[C@H]([C@H](N[*:1])C(=O)[*:2])N1; ΔAla(3-NHCONH2) = NC(=O)NC=C(N)C(=O)O; β3hOrn = NCCC[C@H](N)CC(=O)*; Dap = NC[C@H](N)C(=O)O
# Tests used:
# [1] = target: Cytochrome P450 2C9 (Homo sapiens) (UniProt P11712); experiment: qHTS Assay for Inhibitors and Substrates of Cytochrome P450 2C9 (AID 883; active means well fitted curve in the direction sought with a large enough effect; an effect the other way counts as inactive or inconclusive; further: nearly all actives have a fitted effect of over 60% in size; further: potency means the concentration at half of the fitted maximal effect; on activity change, negative = inhibition: on the % scale 0 is the no-effect control and ±100 the full control effect)
# Sequence of Cytochrome P450 2C9 (Homo sapiens) (P11712 whole entry, looked up): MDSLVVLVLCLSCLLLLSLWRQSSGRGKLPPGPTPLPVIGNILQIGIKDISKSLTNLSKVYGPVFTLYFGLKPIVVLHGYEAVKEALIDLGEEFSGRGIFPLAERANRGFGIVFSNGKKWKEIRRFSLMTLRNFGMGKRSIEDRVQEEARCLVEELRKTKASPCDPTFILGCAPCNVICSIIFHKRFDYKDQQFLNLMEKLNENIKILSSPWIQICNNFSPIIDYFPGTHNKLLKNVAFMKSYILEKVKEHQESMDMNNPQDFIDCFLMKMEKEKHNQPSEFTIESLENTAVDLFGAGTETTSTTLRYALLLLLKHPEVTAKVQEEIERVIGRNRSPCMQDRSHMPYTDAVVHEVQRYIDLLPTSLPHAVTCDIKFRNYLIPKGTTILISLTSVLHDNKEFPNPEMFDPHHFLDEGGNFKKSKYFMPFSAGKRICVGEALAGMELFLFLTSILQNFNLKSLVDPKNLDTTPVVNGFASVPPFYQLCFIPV
# Outline: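 10nM CYP2C9 + 100uM Luciferin-H (=KM), 25mM KPO4; cpd 10 min 37C; NADPH regen, 60 min 37C; stop/detect with P450 Glo-Buffer 20 min; luminescence. Norm. to 57uM sulphaphenazole as full inhibition.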
# [2] = qHTS profiling of the MIPE4 collection as inhibitors of Plasmodium falciparum (3D7) proliferation (AID 743344);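 further: scaled between DMSO vehicle wells and 0.29 µM artemisinin as full inhibition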; details: P. falciparum 3D7 in erythrocytes, SYBR Green DNA fluorescence, 72 h; at 28.5 µM (top of the series)
# Outline: (§1)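 Parasite DNA was quantified by SYBR Green I fluorescence (ex 485, em 535 nm) after overnight lysis in saponin/Triton buffer at room temperature. Cultures at 0.3% parasitemia and 2.5% hematocrit were first exposed to compound for 72 h at 37 C; signals were normalised to artemisinin (0.29 uM) and vehicle wells.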
# [3] = qHTS profiling of the MIPE4 collection as inhibitors of Plasmodium falciparum (DD2) proliferation (AID 743345); details: P. falciparum Dd2 in erythrocytes, SYBR Green DNA, 72 h; at 28.5 µM (top of the series)
# Outline: as §1
# [4] = qHTS profiling of the MIPE4 collection as inhibitors of Plasmodium falciparum (DD2) proliferation (Rep 2) (AID 743346); details: P. falciparum Dd2 in erythrocytes, SYBR Green DNA, 72 h; at 28.5 µM (top of the series)
# Outline: as §1
# [5] = qHTS profiling of the MIPE4 collection as inhibitors of Plasmodium falciparum (HB3) proliferation (AID 743347);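 further: plate controls were DMSO vehicle wells for no effect and artemisinin wells for full effect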; details: P. falciparum HB3 in erythrocytes, SYBR Green DNA, 72 h; at 28.5 µM (top of the series)
# Outline: as §1
# [6] = target: Cytochrome P450 3A4 (Homo sapiens) (UniProt P08684); experiment: qHTS Assay for Inhibitors and Substrates of Cytochrome P450 3A4 (AID 884; active means well fitted curve in the direction sought with a large enough effect; an effect the other way counts as inactive or inconclusive; further: nearly all actives have a fitted effect of over 50% in size; further: potency means the concentration at half of the fitted maximal effect; on activity change, negative = inhibition: on the % scale 0 is the no-effect control and ±100 the full control effect)
# Sequence of Cytochrome P450 3A4 (Homo sapiens) (P08684 whole entry, looked up): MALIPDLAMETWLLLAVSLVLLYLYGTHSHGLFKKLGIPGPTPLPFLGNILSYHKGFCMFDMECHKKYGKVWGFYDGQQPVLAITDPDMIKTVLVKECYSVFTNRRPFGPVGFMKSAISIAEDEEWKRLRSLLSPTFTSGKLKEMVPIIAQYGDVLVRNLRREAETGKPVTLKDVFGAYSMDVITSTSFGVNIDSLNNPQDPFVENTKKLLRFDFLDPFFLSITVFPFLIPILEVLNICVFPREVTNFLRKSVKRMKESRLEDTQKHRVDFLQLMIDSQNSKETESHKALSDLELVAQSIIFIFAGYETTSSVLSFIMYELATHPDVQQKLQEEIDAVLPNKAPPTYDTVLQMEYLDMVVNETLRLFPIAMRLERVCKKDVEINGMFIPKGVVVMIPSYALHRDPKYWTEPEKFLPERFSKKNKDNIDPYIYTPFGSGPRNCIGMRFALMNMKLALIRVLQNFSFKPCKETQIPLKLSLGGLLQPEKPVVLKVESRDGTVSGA
# Outline: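 Luminescent readout of luciferin produced by CYP3A4 (20 nM) dealkylation of Luciferin-PPXE, 25 uM (its KM). NADPH-driven reaction ran 60 min at RT after 10 min compound preincubation; data scaled to 57 uM ketoconazole as 100% inhibition.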
# [7] = qHTS profiling for inhibitors of Plasmodium falciparum (3D7) proliferation (AID 743322);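 further: infected erythrocytes exposed to compound for 72 h before lysis; 100% = DMSO vehicle wells and 0% = 0.29 µM artemisinin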; details: P. falciparum 3D7 proliferation; at 28.7 µM (top of the series)
# Outline: as §1
# [8] = qHTS profiling for inhibitors of Plasmodium falciparum (DD2) proliferation (AID 743323); details: lower = more inhibition; at 28.7 µM (top of the series)
# Outline: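 1536-well qHTS; infected RBCs 0.3% parasitemia/2.5% Hct final; cpd 72 h 37 C 5% CO2; lysis buffer + SYBR Green I, o/n RT dark; FI 485/535; norm. to 0.29 uM artemisinin and DMSO, plate-stack corrected.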
# [9] = qHTS profiling for inhibitors of Plasmodium falciparum (HB3) proliferation (AID 743324; active means well fitted curve in the direction sought with a large enough effect; an effect the other way counts as inactive or inconclusive;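 further: 100% = DMSO vehicle wells and 0% = artemisinin-treated control wells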); details: Plasmodium falciparum HB3 blood-stage proliferation; at 28.7 µM (top of the series)
# Outline: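 SYBR Green fluorescence (485 ex/535 em) of lysed cultures, incubated overnight at room temperature in the dark, quantifies parasite DNA. Infected erythrocytes at 0.3% parasitemia and 2.5% hematocrit were exposed 72 h; values normalized to DMSO and 0.29 uM artemisinin controls.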
# [10] = target: Cytochrome P450 3A4 (Homo sapiens) (UniProt P08684); experiment: qHTS Assay for Activators of Cytochrome P450 3A4 (AID 885; active means well fitted curve in the direction sought with a large enough effect; an effect the other way counts as inactive or inconclusive; further: nearly all actives have a fitted effect of over 65% in size)
# Outline: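 Activators are scored by enhanced luminescence from CYP3A4 conversion of luciferin-PPXE (25uM, equal to KM) to luciferin, after 60 min at RT with an NADPH-regenerating system.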
# [11] = target: Cytochrome P450 2D6 (Homo sapiens) (UniProt P10635); experiment: qHTS Assay for Inhibitors and Substrates of Cytochrome P450 2D6 (AID 891; active means well fitted curve in the direction sought with a large enough effect; an effect the other way counts as inactive or inconclusive;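 further: luciferin methyl ether substrate demethylated by CYP2D6 with NADPH regeneration; on the % scale 0 is the no-effect control and ±100 the full control effect; nearly all actives have a fitted effect of over 60% in size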)
# Sequence of Cytochrome P450 2D6 (Homo sapiens) (P10635 whole entry, looked up): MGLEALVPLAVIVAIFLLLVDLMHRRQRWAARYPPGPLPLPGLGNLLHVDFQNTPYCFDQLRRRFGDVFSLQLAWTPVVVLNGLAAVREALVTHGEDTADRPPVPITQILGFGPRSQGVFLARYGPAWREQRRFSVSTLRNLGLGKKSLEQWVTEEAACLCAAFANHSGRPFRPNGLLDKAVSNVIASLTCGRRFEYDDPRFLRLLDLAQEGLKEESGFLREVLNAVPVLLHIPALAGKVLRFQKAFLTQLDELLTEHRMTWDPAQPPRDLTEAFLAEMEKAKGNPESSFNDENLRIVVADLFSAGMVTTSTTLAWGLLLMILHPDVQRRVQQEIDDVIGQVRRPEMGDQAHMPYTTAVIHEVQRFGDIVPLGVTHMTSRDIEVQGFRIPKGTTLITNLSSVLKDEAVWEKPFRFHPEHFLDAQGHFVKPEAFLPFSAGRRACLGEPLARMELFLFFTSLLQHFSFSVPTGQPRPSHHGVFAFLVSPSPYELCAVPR
# Outline: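 Luminescent read-out of luciferin formed by 5 nM human CYP2D6 demethylating 30 uM Luciferin-ME EGE (Km level) over 60 min at room temperature after NADPH regeneration addition. Data normalized to full inhibition by 1.43 uM quinidine.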
# [12] = target: Cytochrome P450 2C19 (Homo sapiens) (UniProt P33261); experiment: qHTS Assay for Inhibitors and Substrates of Cytochrome P450 2C19 (AID 899; active means well fitted curve in the direction sought with a large enough effect; an effect the other way counts as inactive or inconclusive; further: on the % scale 0 is the no-effect control and ±100 the full control effect; nearly all actives have a fitted effect of over 60% in size)
# Sequence of Cytochrome P450 2C19 (Homo sapiens) (P33261 whole entry, looked up): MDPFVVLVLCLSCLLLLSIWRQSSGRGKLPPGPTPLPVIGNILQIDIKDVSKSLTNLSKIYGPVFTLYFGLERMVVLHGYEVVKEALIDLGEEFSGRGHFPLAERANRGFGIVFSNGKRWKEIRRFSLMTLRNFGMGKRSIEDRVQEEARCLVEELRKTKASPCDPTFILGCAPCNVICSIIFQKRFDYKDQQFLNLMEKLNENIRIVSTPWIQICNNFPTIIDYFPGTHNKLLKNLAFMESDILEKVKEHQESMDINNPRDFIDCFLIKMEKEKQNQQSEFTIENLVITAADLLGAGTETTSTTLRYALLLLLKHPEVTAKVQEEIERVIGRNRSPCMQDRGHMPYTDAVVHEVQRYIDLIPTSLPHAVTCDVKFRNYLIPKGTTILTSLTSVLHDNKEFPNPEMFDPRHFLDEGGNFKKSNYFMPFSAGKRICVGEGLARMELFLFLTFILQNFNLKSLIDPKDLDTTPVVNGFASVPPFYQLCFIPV
# Outline: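 Luminescent read-out of luciferin formed from Luciferin-H EGE (10uM, equal to KM). Enzyme 5nM in 50mM KPO4; compound added, 10 min at 37C, then NADPH regenerating system for 60 min at 37C. Full inhibition defined by 57uM ketoconazole.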
smiles,measurement,setting,value
COc1ccc(-c2ccc3c(n2)CCCN3C[C@H](O)CN2CCCc3nc(C)c(C)cc32)cc1,Potency,[1],3.98 µM (active)
COC1=C2C[C@H](C)C[C@H](OC)[C@@H](O)[C@@H](C)C=C(C)[C@H](OC(N)=O)[C@@H](OC)C=CC=C(C)C(=O)NC(=CC1=O)C2=O,"parasite growth, % of DMSO control",[2],5.44%
same,"parasite growth remaining, % of DMSO control (lower = more inhibition)",[3],7.35%
same,"parasite growth, % of control (lower = inhibition)",[4],6.42%
same,"growth, % of control",[5],2.93%
CCOC(=O)[C@]1(C(NC(=O)OC)c2cccc(F)c2)CCCC1=O (some centres undefined),Potency,[1],inactive
same,"activity change, negative = inhibition",[6],-16.9% [at 11.4 µM] (inactive)
CN[C@@H]1[C@@H](O[C@H]2[C@H](O[C@H]3[C@H](O)[C@@H](O)[C@H](N=C(N)N)[C@@H](O)[C@H]3N=C(N)N)O[C@@H](C)[C@]2(O)C=O)O[C@@H](CO)[C@H](O)[C@H]1O,"parasite growth, % of DMSO control",[2],93.9%
same,"parasite growth remaining, % of DMSO control (lower = more inhibition)",[3],105%
same,"parasite growth, % of control (lower = inhibition)",[4],118%
same,"growth, % of control",[5],86.4%
NCCC[C@H](N)CC(=O)N[C@H]1CNC(=O)[C@H]([C@H]2C[C@H](O)C=C(N)N2)NC(=O)C(=CNC(N)=O)NC(=O)[C@H](CO)NC(=O)[C@H](CO)NC1=O (β3hOrn-[Dap]SS[ΔAla(3-NHCONH2)][X2]; lactam 1-C),"parasite growth, % of DMSO control",[2],96%
same,"parasite growth remaining, % of DMSO control (lower = more inhibition)",[3],96%
same,"parasite growth, % of control (lower = inhibition)",[4],133%
same,"growth, % of control",[5],100%
C[C@]1(COc2ccc(N3CCC(Oc4ccc(OC(F)(F)F)cc4)CC3)cc2)Cn2cc([N+](=O)[O-])nc2O1,"parasite growth, % of DMSO control",[2],81.7%
same,"parasite growth remaining, % of DMSO control (lower = more inhibition)",[3],82%
same,"parasite growth, % of control (lower = inhibition)",[4],90.2%
same,"growth, % of control",[5],88.7%
COC(=O)NC(/C(C(=O)OC)=C(\C)NCc1ccccc1)c1cccc(C)c1 (centres undefined),Potency,[1],inactive
same,"activity change, negative = inhibition",[6],-22.4% [at 11.4 µM] (inactive)
C[C@H]1Cc2c([nH]c3cc(Cl)c(F)cc23)[C@@]2(N1)C(=O)Nc1ccc(Cl)cc12,remaining parasite growth % (stronger effect = lower value),[7],-1.02%
same,"activity, percent of control",[8],-0.226%
same,"remaining proliferation (% of control), lower = more inhibition",[9],0.369%
same,"parasite growth, % of DMSO control",[2],5.02%
same,"parasite growth remaining, % of DMSO control (lower = more inhibition)",[3],6.27%
same,"parasite growth, % of control (lower = inhibition)",[4],33.6%
same,"growth, % of control",[5],7.99%
COC(=O)C1=C(C)N(Cc2ccccc2)C2=C(C(C)=O)C(c3ccccc3)[C@@](O)(C(=O)OC)C(=O)N2C1c1ccccc1 (some centres undefined),Potency,[1],inactive
same,Potency,[6],3.98 µM (active)
same,"activity change, negative = inhibition",[6],-19% [at 11.4 µM] (inactive)
same,"activity change, positive = activation",[10],-79.4% [at 11.4 µM] (inactive)
same,Potency,[11],inactive
same,Potency,[12],inactive
